USP30 inh: inhibitors of human USP30 deubiquitinase; Ubiquitin carboxyl-terminal hydrolase 30 (Homo sapiens), Q70CQ3; purified USP30, Ub-rhodamine cleavage fluorescence; inhibition, % at 25 µM; 5.3% of 47,000 active; AID 1645860, 2021
USP8 inh: inhibitors of human USP8 deubiquitinase; AID 1645853, 2021; inhibition, % at 20 µM; 4.2% of 47,000 active; Ubiquitin carboxyl-terminal hydrolase 8 (Homo sapiens), P40818; purified USP8, Ub-rhodamine cleavage fluorescence, 30 min
Target sequence (P40818 whole entry, looked up): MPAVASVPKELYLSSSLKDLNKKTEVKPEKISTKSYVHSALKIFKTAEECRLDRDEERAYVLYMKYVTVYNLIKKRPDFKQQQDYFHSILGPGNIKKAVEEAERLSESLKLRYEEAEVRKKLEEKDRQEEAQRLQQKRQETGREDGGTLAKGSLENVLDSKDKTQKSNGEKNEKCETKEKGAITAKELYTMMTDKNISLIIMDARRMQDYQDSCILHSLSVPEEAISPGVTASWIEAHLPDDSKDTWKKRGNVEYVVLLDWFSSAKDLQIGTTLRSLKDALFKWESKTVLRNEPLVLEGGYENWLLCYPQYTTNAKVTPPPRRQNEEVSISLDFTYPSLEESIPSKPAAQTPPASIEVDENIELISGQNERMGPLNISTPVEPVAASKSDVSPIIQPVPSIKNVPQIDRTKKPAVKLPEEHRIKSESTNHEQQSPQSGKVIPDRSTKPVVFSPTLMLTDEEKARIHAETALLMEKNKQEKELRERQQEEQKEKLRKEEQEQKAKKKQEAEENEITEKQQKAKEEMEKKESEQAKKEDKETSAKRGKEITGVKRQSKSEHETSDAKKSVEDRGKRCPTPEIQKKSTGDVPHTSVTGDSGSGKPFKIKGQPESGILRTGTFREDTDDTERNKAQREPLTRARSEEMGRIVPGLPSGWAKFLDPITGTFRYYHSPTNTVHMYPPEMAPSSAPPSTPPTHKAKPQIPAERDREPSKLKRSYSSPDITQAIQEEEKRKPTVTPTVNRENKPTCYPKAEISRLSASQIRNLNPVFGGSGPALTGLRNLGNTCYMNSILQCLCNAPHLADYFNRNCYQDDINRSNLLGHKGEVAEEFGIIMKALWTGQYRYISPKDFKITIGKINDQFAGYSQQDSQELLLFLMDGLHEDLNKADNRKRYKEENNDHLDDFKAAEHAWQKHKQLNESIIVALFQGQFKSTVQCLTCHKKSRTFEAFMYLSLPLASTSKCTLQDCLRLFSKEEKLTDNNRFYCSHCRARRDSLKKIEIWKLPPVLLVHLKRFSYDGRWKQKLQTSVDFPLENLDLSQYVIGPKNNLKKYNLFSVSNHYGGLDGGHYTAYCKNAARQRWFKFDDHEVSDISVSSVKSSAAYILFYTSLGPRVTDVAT
USP17 inh: inhibitors of human USP17 deubiquitinase; purified USP17, Ub-rhodamine cleavage fluorescence, 3 h; inhibition, % at 50 µM; 6.5% of 47,000 active; AID 1645855, 2021
A number is an active result; – = inactive; · = no result shown. Compounds with a hit are over-represented: about 12% of the library has one in this group of screens. No stated cut-off is given here; in the data, active means inhibition above about 30%; inactive means the rest.

SMILES | USP30 inh | USP8 inh | USP17 inh
O=C(Nc1ccccc1)c1ccc(-c2ccc(N3CCCC3)nn2)cc1 | 39 | – | –
CNC(=O)C1CN(C(C)=O)CCN(C(=O)c2cc(C(C)(C)C)[nH]n2)C1 (configuration not stated) | – | – | –
CCOc1ccccc1-c1noc(CCn2c(=O)[nH]c3ccccc3c2=O)n1 | 35 | – | –
Cc1cc(OCC(=O)Nc2ccc(C#N)cc2)nc(N2CCCCCC2)n1 | – | – | –
CCCCCC(=O)C(CCCC)c1oc(=O)c(CCCC)c(O)c1CCCC (configuration not stated) | – | – | 30.3
O=C(CN(Cc1ccccc1)S(=O)(=O)c1ccc(Cl)cc1)NCc1ccco1 | – | – | –
Cc1c(S(=O)(=O)NC2CCCCNC2=O)sc2ccc(Cl)cc12 (configuration not stated) | – | – | 51
O=C(Cc1nnc(-c2cnccn2)o1)NCc1ccccc1Cl | – | – | –
COc1ccccc1-n1c(CNC(=O)c2ccc(S(=O)(=O)N3CCOCC3)cc2)nnc1SCc1ccc(Br)cc1 | 35.6 | – | –
CCC(=O)Nc1nc2ccc(NC(=O)C3CC3)cc2s1 | – | – | –
COc1ccccc1CNC(=O)[C@H](C)NC(=O)[C@@H]1Cc2c([nH]c3ccccc23)C2c3ccccc3C(=O)N21 (some centres not stated) | – | – | –
CCOc1ccc(-n2c(C)cc(/C=C(\C#N)c3nc4ccccc4[nH]3)c2C)cc1 | – | – | –
O=C(C1CN(C(=O)c2cnc3ccccc3n2)c2ccccc2O1)N1CCOCC1 (configuration not stated) | – | 70 | –
COc1ccc(OC)c(NC(=O)c2cc(-c3ccc(C)c(C)c3O)n[nH]2)c1 | – | – | –
O=C(Nc1cccc(S(=O)(=O)N2CCCC2)c1)c1ccc2c(=O)n3c(nc2c1)CCCCC3 | – | – | –
O=C(CN1C(=O)C2CCCCN2c2ccc(C(=O)N3CCCC3)cc21)N1CCCC1 (configuration not stated) | – | – | –
O=C(c1cccc2c1OCCO2)N1CCOCC1c1ccn[nH]1 (configuration not stated) | 33 | – | –
COc1c2c(nc3ccccc13)OC([C@@](C)(O)COC(C)=O)C2 (some centres not stated) | – | – | –
COc1ncccc1CNC(=O)Cc1c[nH]c2ccccc12 | – | – | –
CC(=O)N1[C@@H]2CN(C(=O)c3cc(-c4cn(C)nc4C)no3)[C@@H]3CCCC[C@H]1[C@]3(C)C2 | – | – | –
Cc1cccc(NC(=O)CCc2nnc3c(=O)n(-c4cccc(F)c4)ccn23)c1 | – | 38 | –
Cc1cc(NC(=O)c2cn(-c3cc(N4CCCC4)ncn3)cn2)ccc1F | – | – | –
O=C(CSc1ncnc2c1oc1ccccc12)NCCc1ccccc1 | 36 | – | 64
COc1ccc(NC(=O)CSc2nc(C)nc3c2oc2ccccc23)c(OC)c1 | – | – | –
O=C1N(Cc2ccc(F)cc2)c2ccccc2S(=O)(=O)N1Cc1ccccc1 | – | – | –
SMILES | USP30 inh | USP8 inh | USP17 inh
CSc1nnc(NC(=O)c2cc(-c3cc(Cl)ccc3O)n[nH]2)s1 | – | – | –
COc1ccc(-c2noc(C(=O)NC3CC(C)(C)NC(C)(C)C3)n2)cc1OC | – | – | –
COCCNC(=O)C1CCN(S(=O)(=O)c2ccc3c(c2)CCCC3)CC1 | – | – | –
Cc1cc(C)nc(Nc2ccc(C3CCN(C(=O)c4cc5ccc(F)cc5[nH]4)CC3)nc2)n1 | – | – | –
O=C(Cn1cc(C(=O)C(F)(F)F)c2ccccc21)N1CCCC1 | · | – | –
COc1cccc(NC(=O)Cn2cnc3c(sc4nc5c(cc43)COC(C)(C)C5)c2=O)c1 | – | – | –
C[C@H]1[C@H](C)CC[C@]2(C(=O)O[C@@H]3O[C@H](CO[C@@H]4O[C@H](CO)[C@@H](O[C@@H]5O[C@@H](C)[C@H](O)[C@@H](O)[C@H]5O)[C@H](O)[C@H]4O)[C@@H](O)[C@H](O)[C@H]3O)CC[C@@]3(C)C(=CC[C@@H]4[C@@]5(C)C[C@@H](O)[C@H](O)[C@@](C)(CO)[C@@H]5CC[C@]43C)[C@H]12 | – | – | –
Cc1cccc(CNC(=O)c2ccc(-c3nnc(-c4cccc(C)c4)o3)cc2)c1 | – | – | 81.6
O=C(N1CCCC1)N1CCC2(CC1)CCN(c1ncccn1)C2 | – | – | –
O=c1c(-c2nc(-c3ccncc3)no2)cccn1Cc1c(F)cccc1Cl | – | 51.4 | –
COc1ccc2nc(C)cc(OCC(=O)Nc3cc(C)cc(C)c3)c2c1 | – | – | 35.9
COc1ccc(NC(=O)CN2C(=O)c3ccccc3C2c2cn(C)c3ccccc23)cc1 (configuration not stated) | – | – | –
COc1cc2c(cc1OC)C(c1ccccc1)N(Cc1ccc(C(N)=O)cc1)CC2 (configuration not stated) | – | – | –
COc1ccccc1NC(=O)CCc1ccc(-c2ccccc2)o1 | – | – | –
CC(C)(C)C(=O)Nc1ccnn1C1CCN(Cc2cnn(-c3ccccc3)c2)CC1 | – | – | –
Cn1c(N2CCN(C(=O)CC3CCCCC3)CC2)cc(=O)n(C)c1=O | – | – | –
O=C(CC(=O)c1c(F)cccc1F)c1ccccc1O | 30 | – | –
COc1ccc(CNC(=O)Cn2cnc3c(c(C)c(C)n3-c3ccccc3)c2=O)cc1 | 35.6 | – | –

Assay outcomes deposited in PubChem by Buhrlage Lab, Dana-Farber Cancer Institute and Novartis Institutes for BioMedical Research (Cambridge, Mass).
